Over roughly 33,000 sequences, “E-score (-0.5 to 0.5)” has its median near -0.017; the highest 2% begin near 0.3. This excerpt belongs to a sample that is enriched for the highest values.
target: T1, Sut1 (UniProt P53032); assay: PBM E-score (8-mer binding enrichment) (E-score (-0.5 to 0.5)); higher = stronger / more preferred TF binding; settings: protein concentration: 200 nM; construct: GST-full length
T1 sequence: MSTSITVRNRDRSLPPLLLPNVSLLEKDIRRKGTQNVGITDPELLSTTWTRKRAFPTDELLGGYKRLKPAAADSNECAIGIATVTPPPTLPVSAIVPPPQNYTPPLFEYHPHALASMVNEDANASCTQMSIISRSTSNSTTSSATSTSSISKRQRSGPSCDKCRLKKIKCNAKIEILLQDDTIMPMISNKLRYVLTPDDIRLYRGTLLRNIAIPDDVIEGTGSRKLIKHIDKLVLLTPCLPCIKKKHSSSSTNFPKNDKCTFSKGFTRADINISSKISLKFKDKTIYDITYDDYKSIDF
Method: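 Universal 'all 10-mer' protein binding microarrays (Agilent AMADID 015681) probed with GST-tagged S. cerevisiae TFs (full-length or DBD) made by in vitro transcription/translation (PURExpress), about 100-200 nM. Bound TF was detected with fluorescent anti-GST. Each ungapped 8-mer (which stands for itself and its reverse complement) is scored by the PBM enrichment score (E-score), a modified Wilcoxon-Mann-Whitney statistic from -0.5 to +0.5, computed with the Universal PBM Analysis Suite. Scale: above 0.35 generally sequence-specific binding.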

| Sequence | PBM E-score |
| --- | --- |
| ACTATAAA | 0.321 |
| ATTCCGCG | 0.18 |
| ACCAAACC | 0.0288 |
| AAGGTCCG | 0.407 |
| ACAGTCTC | -0.112 |
| AAATAATA | 0.311 |
| ATTCGGCG | -0.0582 |
| AAATATGA | 0.114 |
| ATGCCCCC | -0.387 |
| TCTTCTAA | 0.188 |
| GTGCGGAA | 0.0942 |
| CGGTGCAA | -0.00847 |
| ATAAATAA | 0.321 |
| ACCGGACA | 0.234 |
| ATAACGGA | 0.341 |
| CTTCACTA | 0.252 |
| CCAAATCC | 0.0309 |
| ATACGAGG | -0.165 |
| TCACGGAA | 0.238 |
| GGGACTTA | -0.0858 |
| AGTCCCGG | 0.1 |
| CTTATATA | 0.334 |
| ATAAACTC | 0.315 |
| CCCGGATA | 0.123 |
| CTATTTAA | 0.188 |

| Sequence | PBM E-score |
| --- | --- |
| CACACCGG | 0.0539 |
| CATGCGTA | -0.0829 |
| AAAAATAA | 0.326 |
| GCGCCAGA | -0.088 |
| ACCGACAA | 0.0505 |
| TTATACAA | 0.326 |
| GTGATTCA | -0.119 |
| ATCGATCA | 0.0202 |
| GGACCGTA | -0.172 |
| CGGGGTTC | 0.398 |
| CCGCGGAC | 0.274 |
| ATTCGGAA | 0.262 |
| AAGAGCGG | 0.0491 |
| TACTAATA | 0.181 |
| CTCGGAGC | 0.389 |
| GTTTAAAC | 0.31 |
| CAGACTCC | 0.0916 |
| CATACGGA | 0.303 |
| CCCTGCTC | -0.0773 |
| ACCTTTGG | -0.287 |
| GAAGCTCA | -0.033 |
| CGTTAAGC | 0.125 |
| CAGCCTAC | -0.0545 |
| AGGCTGAC | -0.245 |
| ACAGTCAA | -0.0644 |

| Sequence | PBM E-score |
| --- | --- |
| ATTACTCC | 0.318 |
| CTAACTAC | 0.00799 |
| GATACGGA | 0.364 |
| AGCTCCAA | 0.0776 |
| CGTCTCGA | -0.113 |
| CGGAAAGA | 0.312 |
| ATTAAATC | 0.191 |
| AAAATAAA | 0.347 |
| GCACCGTA | 0.0972 |
| ACTCGGCT | -0.079 |
| GCTATAAA | 0.194 |
| AGGAGTAA | 0.0575 |
| ATCTTTCG | -0.00103 |
| CTCCGACA | 0.375 |
| TTCATGAA | 0.00239 |
| GAGGCATA | 0.0426 |
| GTTATATA | 0.286 |
| ACCGGACC | 0.364 |
| CGGAGAAA | 0.391 |
| ATTTCGGG | 0.0466 |
| CTTTCGGA | 0.395 |
| TGTTTTAA | 0.253 |
| GAGCTACA | -0.127 |
| ACATCGGT | -0.034 |
| AGGGGCGG | -0.158 |

| Sequence | PBM E-score |
| --- | --- |
| GCTCAAGA | -0.148 |
| CATTGCTC | 0.1 |
| GTTCGGAA | 0.289 |
| AATATAGT | 0.244 |
| GGCTAATA | 0.17 |
| ACTCCGGC | 0.489 |
| ACACTTCA | 0.0715 |
| GCGACCGC | -0.23 |
| GACTCCGC | 0.429 |
| ATCCGAAG | 0.101 |
| AAACCGGC | 0.0626 |
| CGCCGATC | 0.137 |
| CGGAAAGC | 0.275 |
| TCCATAGA | 0.00973 |
| ATGTTATG | 0.211 |
| CCCCGGTA | 0.0227 |
| ATCGATGG | -0.0596 |
| GTATATAA | 0.277 |
| CATCTAAG | -0.107 |
| GTAGCAGA | 0.0197 |
| AAAGCTCC | 0.0815 |
| GCCTGGAC | -0.336 |
| ATTGCGAC | 0.0862 |
| CGCCCGAA | -0.101 |
| ACGCGGAG | 0.362 |

| Sequence | PBM E-score |
| --- | --- |
| ATAGGTCA | 0.0286 |
| ACCGGACG | 0.114 |
| ATCCGTTC | 0.147 |
| AATGCTTG | -0.238 |
| ATCCGAGC | 0.0537 |
| CGGGTTGA | -0.223 |
| ACCTGAGA | -0.0623 |
| ATCCGATC | 0.18 |
| CTTCTGGA | -0.0307 |
| AGGAGAAG | -0.165 |
| GCGACTAA | -0.0293 |
| TGAATTCA | 0.0862 |
| ACGGAAAT | 0.344 |
| CAAACGGA | 0.302 |
| AATTTAAG | 0.218 |
| ACCGGAAC | 0.29 |
| ATCTCGGC | 0.13 |
| ACCGGATC | 0.0878 |
| CGGAGTGA | 0.451 |
| AGCTTAAC | 0.0213 |
| ACAGATAT | 0.0244 |
| AGACTTTA | -0.111 |
| CTTCGGGC | -0.277 |
| CTGAGTGC | -0.199 |
| ACACCGGT | 0.0191 |

| Sequence | PBM E-score |
| --- | --- |
| ATGTGCGA | -0.0365 |
| ACCCGGGC | -0.0147 |
| AGTACTCA | 0.0483 |
| ACCACACA | 0.109 |
| AGTCTATG | -0.11 |
| AACATGGG | -0.00269 |
| AGTCCGCG | 0.435 |
| AAACAAAG | 0.322 |
| GGGAGTGA | -0.0284 |
| AACAAATA | 0.201 |
| ATTGAAAC | 0.184 |
| TCACCGCA | -0.0955 |
| CGCCGTTC | -0.157 |
| CGGTACTC | -0.0748 |
| ATTTTAAA | 0.307 |
| GCAGGTAC | -0.132 |
| CTCTCCGA | 0.257 |
| ACAACGGG | 0.0387 |
| CATAATTC | 0.0494 |
| ATTCCCTC | -0.233 |
| AGCTCCGA | 0.464 |
| TAACTGCA | 0.0867 |
| AAGCCTGA | -0.208 |
| GACACCCA | -0.118 |
| CTCTCGGA | 0.32 |

| Sequence | PBM E-score |
| --- | --- |
| AATATAAA | 0.315 |
| ACCCCCGA | -0.118 |
| GCTTAAGA | 0.00411 |
| AAGCTCCG | 0.455 |
| GGAGTCTA | 0.182 |
| CTTTTACC | 0.149 |
| CTTGGGGC | -0.245 |
| AACCCCGG | 0.438 |
| CTCTCACA | 0.0236 |
| AAAACAAG | 0.0776 |
| CATAATTA | 0.317 |
| CGACTTCA | 0.136 |
| CGCGGAGC | 0.26 |
| ATCTGGTG | -0.015 |
| GTTTCCGA | 0.332 |
| CCTACTAC | -0.0856 |
| ATAAATTG | 0.268 |
| AATGTCCG | 0.447 |
| CAACCGGG | -0.129 |
| GACTTCAC | -0.00592 |
| CCTGCTAC | -0.0632 |
| AACCAACC | -0.178 |

Reference: the supplement of paper PMC3334620
